Screens: PubChem, several laboratories
KKLEB tox: CF airway cell cytotoxicity counter-screen | KKLEB CF airway cells viability, ATPlite luminescence, overnight; hits give low values; cells stimulated with P. aeruginosa culture filtrate | activity change (cytotoxicity), % at 5 µM | 360,000 tested, 0.36% active | AID 602141;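 active = corrected activity change at or below -50% at 5 µM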
TRPM1 prom inh: inhibitors of MITF-driven TRPM1 promoter in melanoma cells | 330,000 tested, 0.83% active | inhibition, % at 12.5 µM | SK-MEL-5 TRPM1 promoter luciferase, 24 h;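 active = mean inhibition across replicates of 60% or more, whatever share of single replicates reaches that level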
HIF-2a block: HIF-2a inhibition; 786-0 RCC cells HIF-2a reporter, luciferase luminescence, overnight; inhibition, % at 18.8 µM; 360,000 tested, 0.72% active; AID 624352;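 active = inhibition of the luminescence signal of 40% or more relative to plate controls, in a single-dose primary screen at 18.75 µM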
Shn3 3UTR inh: inhibitors of Schnurri-3 3'UTR reporter in osteoblasts. Clone20 osteoblast Shn3 3'UTR firefly luciferase, 24 h. inhibition, % at 12.5 µM. 360,000 tested, 0.52% active;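 active = mean inhibition of at least 75% with every replicate also reaching 75%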;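 also: 0% = median of neutral control wells and 100% = pilot-screen positive control compound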
Peg3 promoter: reduces Peg3 promoter-driven luciferase expression in HeLa | inhibition, % at 20 µM | 360,000 tested, 1.7% active | HeLa PEG-Prom luciferase reporter, luminescence, overnight;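 active = inhibition of at least 50% at 20 µM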
CF NFkB block: cystic fibrosis NF-kB activation inhibition | inhibition, % at 5 µM | 360,000 tested, 0.86% active | KKLEB NF-kB-GFP reporter, PAF-induced, GFP fluorescence overnight;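 active = at least 50% inhibition at 5 µM, scaled per plate between neutral and stimulator controls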;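 also: PAF is a Pseudomonas aeruginosa culture filtrate used as stimulus; plate controls were PAF-stimulated DMSO wells for no effect and unstimulated DMSO wells for full effect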
Active calls of the source: *; · = not tested or not shown. Shown are actives, neighbours in structure and some others; about 2.8% of the full set was active somewhere.

SMILES	KKLEB tox	TRPM1 prom inh	HIF-2a block	Shn3 3UTR inh	Peg3 promoter	CF NFkB block
COC(=O)[C@@]12CCCCN1[C@H](c1ccc(-c3cccc(Cl)c3)c(OC)c1)[C@H]1C(=O)N(C)C(=O)[C@H]12	-12.1	1.5	28.4	-28.3	22.2	15.2
COc1ccc(-n2nc(C(=O)c3cccs3)cc(-c3nc4ccccc4[nH]3)c2=N)cc1	-13.1	58.9	16.2	-136.7	87.4*	-59.1
Cn1c(-c2ccccc2)c(CCO)c2ccccc21	-5.3	1.2	-0.9	-6.2	-2.6	7.4
O=C(Nc1cccc(Cl)c1)Nc1ccnc(-c2cccnc2)n1	9.5	2.5	-73.4	-56.4	78.0*	-107.2
Cc1ccc(NC(=O)c2cc(-c3cc(Cl)ccc3C)n[nH]2)cc1NS(C)(=O)=O	-5.3	·	-11.9	2.3	23.2	5.9
COc1ccc(-c2sc3ccccc3c2-c2ccc(OCCN(C)C)cc2)cc1	-46.6	76.5*	22.5	51.5	100.7*	44.3
O[C@@H](c1cc(C(F)(F)F)nc2c(C(F)(F)F)cccc12)[C@H]1CCCCN1	-10.3	6.8	0.4	9.7	102.7*	15.5
CC(NC(=O)C1CCN(S(=O)(=O)c2cccs2)CC1)c1cccc(Cl)c1 (stereo not drawn)	-8.3	14.1	-3.8	-28.3	4.0	2.5
CCC(=O)c1ccccc1OCCCCn1cncn1	-5.7	13.6	15.5	10.2	16.9	5.6
CC(C)C(N)c1csc(Nc2ccc(C(=O)c3ccccc3)cc2)n1 (stereo not drawn)	-14.3	·	-16.9	8.5	5.2	19.4
COCC(C)N1C(=O)Cc2c1nc(N)c1c(N)nc(N3CCN(c4ccccc4F)CC3)c(C#N)c21 (stereo not drawn)	-14.6	28.1	20.9	73.4	55.2*	6.4
COc1ccc(NC(=O)/C=C/c2c(Cl)nc3ccccn23)cc1	-11.7	-12.3	-67.4	-17.0	-23.4	4.9
COc1cc(/C=C/C(=O)OCC(=O)N(C)CC(=O)Nc2ccc(F)cc2)ccc1OC(F)F	-3.5	3.2	1.0	4.3	6.7	-10.3
COc1ccc(OC)c(NC(=O)Nc2nc(C(N)CCc3ccccc3)cs2)c1 (stereo not drawn)	-18.3	·	-22.7	5.8	100.2*	24.1
Cc1cc(CN2CCOCC2)c(O)c(C2(C)CCCCC2)c1	1.0	-6.7	22.1	86.5*	15.8	17.4
Cc1nnc(NC(=O)c2nn(CC(C)C)c(=O)c3ccccc23)s1	1.6	-0.9	10.6	15.6	18.7	-6.8
CCCC(NCC(O)COc1ccc(-c2ccccc2)cc1)c1ccccc1 (stereo not drawn)	-15.8	40.5	-14.9	31.7	78.8*	10.8
COc1ccc2c(c1)CC=C1C2CCC2(C)C(=O)C(=NO)CC12 (stereo not drawn)	-24.2	9.2	-80.4	7.7	-27.0	53.5*
CN(Cc1ccc(Cl)cc1)C(=O)CCl	-56.7*	9.1	-5.7	-8.7	18.0	50.2*
C/C(=N\NC(=O)c1nnn(-c2nonc2N)c1CN1CCC(C)CC1)c1ccc(Br)cc1	-2.0	·	3.0	6.3	5.8	12.2
CC(=O)C1=C(c2ccc(Br)cc2)C(=O)c2ccccc2C1=O	-12.0	83.6*	29.6	97.3*	95.5*	80.8*
O=C(Nc1ccc2c(c1)OCCO2)c1[nH]c(C(F)(F)F)nc1-c1ccccc1	-10.2	·	33.3	38.2	23.4	24.4
COc1ccc(NS(=O)(=O)N2CCOCC2)cc1	-3.8	4.4	12.5	3.7	4.1	3.0
COc1ccc2nc3cc(Cl)ccc3c(Nc3cc(C(C)C)c(O)cc3C)c2c1	-56.2*	9.6	-3.7	17.4	104.9*	38.0
CCOc1ccc(NC(=O)CSc2nccn(-c3ccc4c(c3)OCCO4)c2=O)cc1	4.9	-3.2	5.0	-25.2	-17.9	18.4
SMILES	KKLEB tox	TRPM1 prom inh	HIF-2a block	Shn3 3UTR inh	Peg3 promoter	CF NFkB block
Cc1ccc(CNC(=O)c2ccc3c(=O)c(O)c(-c4ccc(C)cc4)[nH]c3c2)cc1	-10.1	56.0	16.5	87.2*	27.7	-10.4
Cc1ccc(NC(=O)Cn2c(O)c(N=NC(=O)c3cc4ccccc4cc3O)c3ccccc32)cc1	-35.1	40.0	-46.4	67.0	96.6*	20.5
c1csc(CNc2ncnc3ccc(-c4ccc5c(c4)OCO5)cc23)c1	-24.2	6.6	29.2	17.9	30.4	26.6
C=C1C(=O)O[C@H]2[C@H]1[C@H](OC(=O)/C(C)=C\C)C[C@]1(CO1)[C@@H]1[C@H](OC(C)=O)C=C(C)[C@]21O	14.8	2.6	4.5	-22.3	13.7	-2.2
CCOC(=O)/C(=C/c1ccco1)NC(=O)c1ccc(Br)o1	-7.3	3.1	-0.5	2.0	15.1	-5.5
CCc1ccc(CN(C)C(=O)c2cc(COc3cccc4cnccc34)on2)cc1	-6.3	21.0	-11.6	86.3*	9.4	20.5
COc1ccc(OC)c(S(=O)(=O)N2c3ccccc3CC2C)c1 (stereo not drawn)	1.7	-2.8	10.9	15.3	55.7*	-15.9
Cc1cc([N+](=O)[O-])nn1Cc1ccc(C(=O)N/N=C/c2ccc(O)cc2O)cc1	-18.5	53.1	-2.3	60.1	56.2*	23.7
O=C1N/C(=C/c2ccc(N3CCOCC3)o2)C(=O)N1c1ccccc1	9.1	-18.7	18.6	91.6*	-8.4	-20.4
COc1ccc(CCn2c(C)cc(C(=O)CCl)c2C)cc1OC	-6.7	44.2	10.6	11.3	61.4*	11.3
COc1cc(C(=O)Nc2ccc3c(c2)Cc2cc(NC(=O)c4cc(OC)c(OC)c(OC)c4)ccc2-3)cc(OC)c1OC	-76.6*	13.3	5.2	24.7	22.7	68.5*
Nc1ccc(NC(=O)c2ccccc2)c2c1C(=O)c1ccccc1C2=O	-53.2*	23.6	2.6	35.1	31.5	61.3*
CC(=O)Nc1cc(-c2ccc(N3CCN(C)CC3)cc2)cn2c(-c3ccc(F)c(Cl)c3)cnc12	-14.6	·	-9.7	2.1	75.1*	3.2
Cc1ccc2nc(-c3cccnc3)cc(C(=O)N3CCN(c4ccc([N+](=O)[O-])cc4)CC3)c2c1	-21.0	7.6	19.1	18.3	99.5*	2.8
NC(=O)COC(=O)c1ccc2noc(-c3ccccc3)c2c1	-3.7	-16.8	-118.3	-2.5	-72.2	-7.5
Cc1csc(SCC(=O)Nc2cccc3nsnc23)n1	-5.8	-17.6	-86.0	-9.4	-75.3	64.4*
O=[N+]([O-])c1ccc(-c2cnc3ccccc3n2)cc1	-1.2	-59.5	-225.4	-81.2	-206.6	-16.5
O=C(Nc1ccccc1O)c1ccc2c(c1)C(=O)N(Cc1ccco1)C2=O	3.4	2.0	17.3	69.7	63.6*	5.0
COc1ccc(CNC(=O)CN(C(=O)CCC(=O)Nc2nccs2)c2cccc(C)c2)cc1	7.9	6.8	9.3	6.1	-2.6	-12.6
CSc1ccccc1C(=O)N1CCC2(CC1)CC(=O)c1ccccc1O2	-7.0	-5.6	12.1	13.4	18.5	30.9
Cc1sc(NC(=O)CN(C(=O)c2ccccc2F)C2CCCC2)c(C(N)=O)c1C	-11.4	9.4	4.4	0.6	27.2	9.1
